From PubChem BioAssay (NCI)
Compounds without any hit were thinned out: in the full panel of roughly 83,000, 20% have a hit.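 The endpoint reported here, percent growth, reads 100 for growth as untreated, 0 for no net growth and -100 for all cells dead.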 A number with no mark means an inactive call. Active and inactive are the calls of the source. Rule for the calls: active = growth percent below 10; inactive = the rest.

Tested on: HL-60(TB) leukemia
Test: NCI-60 one-dose screen, 48 h (100 = growth as untreated, 0 = no growth, -100 = all killed)
Conditions: 10 µM unless noted

Compound	growth
Cc1ccc(C(=O)/C(=C\c2ccc([N+](=O)[O-])cc2)S(=O)Cc2ccc(Cl)cc2)cc1 (stereo not given)	33.9%
CC1c2ccccc2-c2ccccc2N1C (stereo not given)	106%
CC12CCC3C4(C)COC(c5ccco5)OC4CCC3(C)C1CC(C1=CCOC1=O)O2 (stereo not given)	98.3%
CC(C)(C)OC(=O)N1CCN(c2ccc(N)cc2)C(=O)C1	102%
CCCCCCN(CCCCCC)CCC(O)c1ccc2ccccc2c1 (stereo not given)	42.4%
Nc1c(C(=O)Nc2cccc3c2OCCO3)sc2nc3c(cc12)CN(Cc1ccccc1)CC3	19.1%
Cc1cccc(C)c1NC(=O)Nc1ccccc1	104%
CCN(C(=O)c1cc2ncccc2[nH]1)[C@H]1CCC[C@@H](NCc2cccc(F)c2)C1	130%
CC(O)CN(CCO)CCN(CCO)CC(C)O (stereo not given)	102%
CC1=C(C(=O)/C=C/c2ccc(N(C)C)cc2)C(c2ccccc2)NC(=S)N1 (stereo not given)	99.4%
COc1cc(C2CC(c3ccc(N(C)C)cc3)=NN2C(C)=O)cc(OC)c1OC (stereo not given)	-3.98% (active)
FC(F)(F)c1cc(CNc2nc(Cl)ncc2Br)cc(C(F)(F)F)c1	85.2%
CCCCCCCCCCCC[n+]1ccccc1	-49.7% (active)
CC1C(/C=N/Nc2ccccc2)C(C#N)(C#N)C1(C#N)C#N (stereo not given)	54.3%
C/C1=C\CC[C@@]2(C)O[C@H]2[C@H]2OC(=O)C(CN3CCN(CC4C(=O)O[C@H]5[C@H]4CC/C(C)=C/CC[C@@]4(C)O[C@@H]54)CC3)[C@@H]2CC1 (stereo not given in full)	98.7%
